The source of these data is PubChem BioAssay.

Activity calls are given as the source filed them. Unless noted, no rule for the calls is given here.

Test [1] is described as follows: compounds binding Alexa647 anti-His antibody – biochemical, small-molecule microarray, 635 nm fluorescence, artefact control for SMM control protein annotation, primary screen (AID 1128).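 Also: score merges feature fluorescence with signal-to-noise for each printed compound spot.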 The conditions noted are these: higher = more signal.
For test [2], the system named is Human papillomavirus type 1a E7 protein (residues 1-88). Nature of the test: HPV1a E7 small-molecule binders, primary screen, biochemical, small-molecule microarray, residues 1-88, 635 nm (AID 1129). The conditions noted are these: small-molecule microarray binding, fluorescence 635 nm; higher = more signal.
Test [3] addresses Focal adhesion kinase 1 (Homo sapiens) (UniProt Q05397). The experiment in a line: PTK2 protein binding on printed compound slides – biochemical, small-molecule microarray, 635/667 nm fluorescence, BSA, DTT, primary screen (AID 1130).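 Also: composite of spot emission at 667 nm and signal to noise over triplicate slides.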 The following applies: 635 nm fluorescence, higher = more signal.
For test [4], the system named is Fibrinogen (Alexa647-labelled). The experiment in a line: Alexa647-fibrinogen binding to printed small molecules – biochemical, small-molecule microarray, 635/667 nm fluorescence, artefact control for SMM control-protein annotation, profiling panel (AID 1131).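 Also: z-score merges 667 nm fluorescence with per-spot signal-to-noise over triplicate slides.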 The following applies: fibrinogen-A647 binding fluorescence, higher = more signal.
The target in test [5] is Follistatin (Homo sapiens) (UniProt P19883). The experiment in a line: FST protein binding to printed compounds – biochemical, small-molecule microarray, 635/667 nm fluorescence, primary screen (AID 1132). The conditions noted are these: 635 nm fluorescence, higher = more signal.
Sequence of Follistatin (Homo sapiens) (P19883 whole entry, looked up): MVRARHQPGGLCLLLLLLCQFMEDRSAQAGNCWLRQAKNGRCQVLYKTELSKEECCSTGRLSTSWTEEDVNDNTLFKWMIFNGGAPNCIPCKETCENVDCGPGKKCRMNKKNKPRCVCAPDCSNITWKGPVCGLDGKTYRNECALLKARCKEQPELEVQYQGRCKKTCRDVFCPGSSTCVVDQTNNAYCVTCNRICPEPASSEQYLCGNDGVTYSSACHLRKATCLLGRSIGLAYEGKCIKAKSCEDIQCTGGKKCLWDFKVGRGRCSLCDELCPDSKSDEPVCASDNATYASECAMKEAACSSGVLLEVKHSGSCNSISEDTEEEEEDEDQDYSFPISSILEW
In test [6] the target is Fibroblast growth factor 2 (Homo sapiens) (UniProt P09038). Nature of the test: basic fibroblast growth factor binding to printed compounds – biochemical, small-molecule microarray, 635/667 nm fluorescence, primary screen (AID 1133). The conditions noted are these: FGF2, fluorescence 635/667, higher = more signal.
Sequence of Fibroblast growth factor 2 (Homo sapiens) (P09038 whole entry, looked up): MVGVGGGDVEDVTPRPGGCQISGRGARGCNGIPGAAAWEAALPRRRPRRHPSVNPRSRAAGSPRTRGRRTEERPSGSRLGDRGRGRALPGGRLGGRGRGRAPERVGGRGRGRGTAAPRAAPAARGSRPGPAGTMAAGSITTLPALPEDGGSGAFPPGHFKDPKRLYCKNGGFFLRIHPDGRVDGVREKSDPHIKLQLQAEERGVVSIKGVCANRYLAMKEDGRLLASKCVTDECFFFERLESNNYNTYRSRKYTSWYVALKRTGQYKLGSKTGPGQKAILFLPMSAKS
Test [7] in a line: JC-1 mitochondrial potential readout, lung cancer cells – cell-based, A549, JC-1 fluorescence, basal, 24 h, 100 nL, profiling panel (AID 1138).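 Also: A549 lung adenocarcinoma cells under basal conditions with no added stimulus; test concentration not given here.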 The conditions noted are these: higher = more signal.
Test [8] deals with Lefty1. The experiment in a line: Lefty1 protein binding to printed compounds – biochemical, small-molecule microarray, 635/667 nm fluorescence, primary screen (AID 1139). The conditions noted are these: fluorescence 635/667, higher = more signal.
Test [9] deals with wheat germ agglutinin (Triticum aestivum), Alexa647-labelled. The experiment in a line: Alexa647-WGA lectin binding to printed small molecules – biochemical, small-molecule microarray, 635/667 nm fluorescence, artefact control for SMM control-protein annotation, profiling panel (AID 1140).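 Also: score merges 667 nm feature emission with signal to noise over triplicate slides.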 The conditions noted are these: WGA-A647 binding, 635 nm fluorescence, higher = more signal.

For test [10], the target named is Luciferin 4-monooxygenase (Photinus pyralis) (UniProt P08659). The experiment in a line: inhibition of purified Photinus pyralis luciferase – biochemical, luminescence, purified enzyme, 2006 set, primary screen (AID 1141).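 Also: cell-free assay with purified firefly luciferase at 100 ng per well in PBS; test concentration not given here.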 The following applies: purified firefly luciferase, SteadyGlo luminescence, 30 min; higher = more signal, called active from +8 up or from −8 down.
Sequence of Luciferin 4-monooxygenase (Photinus pyralis) (P08659 whole entry, looked up): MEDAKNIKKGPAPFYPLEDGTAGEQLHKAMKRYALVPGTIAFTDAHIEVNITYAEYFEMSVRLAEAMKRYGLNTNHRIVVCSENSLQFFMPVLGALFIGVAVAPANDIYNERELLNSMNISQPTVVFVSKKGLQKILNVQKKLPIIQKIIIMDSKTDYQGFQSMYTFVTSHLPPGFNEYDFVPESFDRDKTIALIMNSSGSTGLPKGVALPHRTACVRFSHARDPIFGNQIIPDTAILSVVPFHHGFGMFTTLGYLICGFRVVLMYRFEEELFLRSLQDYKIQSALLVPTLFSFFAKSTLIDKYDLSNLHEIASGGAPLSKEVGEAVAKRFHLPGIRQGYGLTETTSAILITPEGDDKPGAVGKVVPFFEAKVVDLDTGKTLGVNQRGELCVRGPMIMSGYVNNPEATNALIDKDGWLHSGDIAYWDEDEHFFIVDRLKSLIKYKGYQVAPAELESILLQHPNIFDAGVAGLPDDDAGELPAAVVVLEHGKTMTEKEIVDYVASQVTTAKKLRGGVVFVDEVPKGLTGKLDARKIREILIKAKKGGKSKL

In test [11] the test system is Wnt5a (protein binding on small-molecule microarray). Nature of the test: small molecules binding Wnt5a protein – biophysical, small-molecule microarray, 635/667 nm fluorescence, primary screen (AID 1142).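 Also: fluorescence read at 667 nm with signal to noise per printed feature.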 The following applies: 635 nm fluorescence, higher = more signal.
The nature of test [12]: ATP-based viability of Huh7 replicon cells – cell-based, CellTiter-Glo luminescence, basal, 48 h, cytotoxicity control for HCV replication inhibitor project, primary screen (AID 1143).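 Also: Huh7 hepatoma cells carrying a hepatitis C replication reporter with no stimulus; test concentration not given here.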 The conditions noted are these: higher = more signal, called active from +8 up or from −8 down. Background: Replicon systems follow genome replication, usually without infectious particles.
Test [13] is described as follows: Pseudomonas biofilm growth suppression – PAO1 strain, BacTiter-Glo luminescence, LB-PBS, primary screen (AID 1144). The conditions noted are these: P. aeruginosa PAO1 biofilm, 12 h, higher = more signal.
The nature of test [14]: basal CRE-LacZ reporter activity in PC12 – cell-based, unstimulated, primary screen (AID 1145). The conditions noted are these: no forskolin, luminescence, 4.5 h, higher = more signal, called active from +8 up or from −8 down.
The nature of test [15]: forskolin-driven CRE-LacZ activity in PC12 – cell-based, CRE-LacZ reporter, forskolin-stimulated, primary screen (AID 1146).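 Also: PC12 cells with 6xCRE LacZ reporter stimulated by forskolin 10 µM; beta-galactosidase reporter signal reflecting CREB driven transcription.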 The conditions noted are these: luminescence, 4.5 h, higher = more signal, called active from +8 up or from −8 down.
For test [16], the target named is Streptavidin (Streptomyces avidinii) (UniProt P22629). The experiment in a line: compounds binding control protein streptavidin – biophysical, small-molecule microarray, 635/667 nm fluorescence, artefact control for SMM compound annotation, primary screen (AID 1147).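 Also: signal reflects streptavidin binding to arrayed compounds as a control protein.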 The conditions noted are these: higher = more signal.
Sequence of Streptavidin (Streptomyces avidinii) (P22629 whole entry, looked up): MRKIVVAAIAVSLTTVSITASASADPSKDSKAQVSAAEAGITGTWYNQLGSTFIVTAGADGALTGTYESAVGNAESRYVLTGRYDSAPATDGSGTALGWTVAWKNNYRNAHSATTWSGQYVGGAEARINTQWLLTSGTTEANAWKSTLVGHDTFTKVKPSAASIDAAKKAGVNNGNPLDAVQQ
Test [17] is described as follows: probe aInhba binding on compound microarray – biochemical, small-molecule microarray, 635/667 nm fluorescence, primary screen (AID 1148).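 Also: score merges 667nm spot fluorescence with signal-to-noise for antibody binding to printed compounds.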 The following applies: higher = more signal.
The target of test [18] is Torsin-1A (Homo sapiens) (UniProt O14656). Nature of the test: TOR1A wild-type binding on microarray – cell lysate, small-molecule microarray, lysate, 635/667 nm, primary screen (AID 1149). The conditions noted are these: COS7 hTOR1A-WT lysate, 635 nm fluorescence, higher = more signal.
Sequence of Torsin-1A (Homo sapiens) (O14656 whole entry, looked up): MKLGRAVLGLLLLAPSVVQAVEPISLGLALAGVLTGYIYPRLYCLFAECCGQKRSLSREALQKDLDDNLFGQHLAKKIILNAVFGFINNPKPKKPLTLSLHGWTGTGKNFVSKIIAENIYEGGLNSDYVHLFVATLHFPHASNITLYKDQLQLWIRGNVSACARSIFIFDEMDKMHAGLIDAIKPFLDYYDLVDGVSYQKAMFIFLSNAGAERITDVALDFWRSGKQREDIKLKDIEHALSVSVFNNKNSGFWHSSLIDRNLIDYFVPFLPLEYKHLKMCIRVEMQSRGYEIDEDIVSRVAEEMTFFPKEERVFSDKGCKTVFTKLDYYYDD
The target is the same in test [19]. The experiment in a line: torsin A mutant lysate binding on microarrays – cell lysate, small-molecule microarray, COS7 lysate, 635/667 nm fluorescence, primary screen (AID 1150).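 Also: score pools 667 nm emission and signal to noise measuring lysate protein binding.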 The conditions noted are these: COS7 hTOR1A mutant lysate, 635 nm fluorescence, higher = more signal.
Test [20] deals with Sonic hedgehog protein (Shh). Nature of the test: Sonic hedgehog microarray binding compounds – biochemical, small-molecule microarray, 635/667 nm fluorescence, primary screen (AID 1151).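 Also: Shh protein binding to compounds spotted on small-molecule microarray slides; score combines spot fluorescence intensity with signal-to-noise across triplicate slides.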 The following applies: 635 nm fluorescence, higher = more signal.

Sequence of Focal adhesion kinase 1 (Homo sapiens) (Q05397 whole entry, looked up): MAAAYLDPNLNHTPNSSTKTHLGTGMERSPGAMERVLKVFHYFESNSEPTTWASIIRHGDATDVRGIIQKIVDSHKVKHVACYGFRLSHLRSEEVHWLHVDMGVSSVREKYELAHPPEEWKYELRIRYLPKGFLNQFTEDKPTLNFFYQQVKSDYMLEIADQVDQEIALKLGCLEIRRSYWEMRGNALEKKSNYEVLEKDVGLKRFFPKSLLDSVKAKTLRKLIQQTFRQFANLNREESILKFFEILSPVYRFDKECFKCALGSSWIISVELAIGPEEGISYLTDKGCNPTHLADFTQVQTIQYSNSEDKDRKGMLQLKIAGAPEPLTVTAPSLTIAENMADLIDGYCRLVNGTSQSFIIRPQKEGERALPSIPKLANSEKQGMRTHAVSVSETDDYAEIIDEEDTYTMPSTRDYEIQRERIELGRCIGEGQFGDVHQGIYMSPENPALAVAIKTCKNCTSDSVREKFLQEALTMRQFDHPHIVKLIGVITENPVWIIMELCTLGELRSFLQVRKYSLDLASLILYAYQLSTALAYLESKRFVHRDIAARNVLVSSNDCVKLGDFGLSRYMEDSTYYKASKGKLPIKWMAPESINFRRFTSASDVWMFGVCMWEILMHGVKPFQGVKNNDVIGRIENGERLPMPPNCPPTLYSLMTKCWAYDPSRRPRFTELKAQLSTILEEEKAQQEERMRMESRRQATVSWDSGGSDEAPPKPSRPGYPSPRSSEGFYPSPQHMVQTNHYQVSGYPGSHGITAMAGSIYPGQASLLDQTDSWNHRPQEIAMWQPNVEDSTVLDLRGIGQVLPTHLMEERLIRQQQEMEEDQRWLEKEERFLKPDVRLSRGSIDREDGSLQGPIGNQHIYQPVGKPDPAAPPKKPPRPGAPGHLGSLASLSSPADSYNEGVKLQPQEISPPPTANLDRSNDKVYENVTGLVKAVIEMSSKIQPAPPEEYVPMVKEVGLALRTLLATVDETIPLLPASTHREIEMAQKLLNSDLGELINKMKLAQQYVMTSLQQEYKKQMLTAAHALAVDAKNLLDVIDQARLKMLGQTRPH

`COc1ccc(O[C@@H]2[C@H](O)CO[C@H]2C=Cc2ccccc2)cc1`: the composite z-score in test [1] was 0.326; in test [2], -0.437; in test [3] it was 0.051; in test [4], 0.173; in [5], -0.117; in test [6], 0.117. In addition, the composite z-score was -0.208 in test [8]; 0.0385 in test [9]; -0.0668 in test [11]; -0.06 in [16]; -0.179 in test [17]; -0.696 in test [18]. The values for the composite z-score in [19] and in test [20] were -0.668 and 0.253, respectively. In addition, the z-score in test [7] was 1.66; in test [10], -1.69 (inactive); in test [12] it was -0.617 (inactive); in test [13], -1.74 (inactive); in test [14], 0.284 (inactive); in test [15], -1.04 (inactive).

For `CC(CCN1CCCCc2nc(C)c(C)cc21)=NO[C@@H](C)c1cn([C@H](CO)Cc2ccccc2)nn1`, the composite z-score in test [1] was 1.67; in test [2] it was 0.285; in test [3], 0.321; in test [4], 0.624; in test [5] it was 0.915; in test [6], 0.545. The composite z-score in test [8] was 0.828; in [9], -0.101; in test [11], -0.0648; in test [16] it was 0.336; in [17], -0.016; in test [18], 0.803. For the same compound, the composite z-score in test [19] came out at 0.728; in [20], 1.02. For the same compound, the z-score was 0.868 in test [7]; 0.175 (inactive) in test [10]; -0.831 (inactive) in test [12]; 0.48 (inactive) in [13]; 1.62 (inactive) in test [14]; -0.0513 (inactive) in test [15].

As to `C=CC[C@@H]1C=C[C@H](ON=C2[C@H]3CCn4c(=O)n(-c5ccccc5)c(=O)n4[C@H]3[C@H](O)[C@@H]3O[C@H]23)[C@@H](CO)O1`, the composite z-score in test [1] was 3.31; in [2], -0.542; in [3], -0.118; in test [4] it was 0.626; in test [5], 0.489; in test [6] it was 0.095. Also, the composite z-score in test [8] was 0.96; in test [9] it was -0.0168; in test [11] it was 0.132; in test [16], 0.43; in test [17] it was -0.0736; in test [18], -0.207. For the same compound, the values for the composite z-score in test [19] and in test [20] were 0.369 and 0.23, respectively. Also, the z-score in [7] is -0.544; in test [10], 0.845 (inactive); in test [12], 1.17 (inactive); in test [13], -0.0199 (inactive); in test [14] it was 0.164 (inactive); in test [15] it was 0.312 (inactive).

Regarding `COC(=O)[C@@H]1CC[C@H](C)[C@@H](c2ccc(C)cc2)N1C(=O)c1ccc(C=NO[C@H](C)c2cn([C@@H]3COC[C@H]3O)nn2)cc1`, the composite z-score in test [1] is -0.684; in test [2], 1.13; in test [3], 0.155; in test [4], 0.677; in [5] it was 0.353; in test [6] it was 0.502. For the same compound, the composite z-score in test [8] was 0.551; in [9], 0.145; in [11] it was 0.177; in test [16], -0.243; in test [17], 0.0001; in test [18], 0.28. The composite z-score in test [19] is 0.603; in test [20], 0.749. Also, the z-score in test [7] is -0.662; in test [10], 0.411 (inactive); in test [12] it was -0.228 (inactive); in test [13], 0.068 (inactive); in test [14], 2.34 (inactive); in [15] it was -0.377 (inactive).

Regarding `C#CCCCON=C1C[C@@H](O)[C@@H](O)[C@@H]2[C@@H]3C(=O)N(c4ccc(F)cc4F)C(=O)[C@@H]3CC[C@H]12`, the composite z-score in [1] was 0.968; in test [2] it was 1.02; in test [3], 0.208; in test [4], 0.894; in test [5], 0.424; in test [6], 0.322. The composite z-score in [8] was 0.662; in test [9] it was 0.0156; in [11] it was 0.166; in test [16] it was -0.222; in test [17], -0.183; in test [18], 0.696. Moreover, the composite z-score in [19] was determined as 1.31; in [20], 0.782. Besides, the z-score in test [7] was 0.0852; in [10] it was 0.573 (inactive); in test [12] it was -1.71 (inactive); in [13], -0.203 (inactive); in [14], -0.475 (inactive); in test [15], 0.278 (inactive).
